About 8,800 targets were measured; listed, in parts, are those with a hit and a random draw of the rest. About 0.5% of all pairs of compound and target were hits. Unmarked numbers belong to inactive results.
Legend:
Assay in all cases: log2 fold change, soluble protein after heating vs DMSO (PISA); higher = thermal stabilisation; K562 lysate, 10 uM; active = over 0.2 and 3.5 SD of the protein, either way, in both replicates (recomputed)
ibrutinib = compound: C=CC(=O)N1CCC[C@@H](n2nc(-c3ccc(Oc4ccccc4)cc3)c3c(N)ncnc32)C1 [ibrutinib]
In short: (§1)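 K562 pellets were dounce-homogenised in PBS pH 7.4 containing 1 mM MgCl2, and the crude extract, at 1 mg/mL protein, was exposed to 10 μM compound for 30 min. Aliquots were heated for 3 min across 48°C-58°C, pooled, brought to 0.5% NP-40 at 4°C and spun at 21,000xg for 90 min, with the supernatant taken as soluble protein. TMTpro 16plex LC-MS/MS with equalised channel sums quantified that protein. Values are log-two fold changes in thermal stability relative to solvent controls, taken from duplicates.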

[1] = compound: CC(=O)c1cnc2ccc(-c3cc(Cl)c(O)c(Cl)c3)nc2c1N[C@H]1CC[C@H](CN(C)C)CC1
In short: as §1

ralimetinib = compound: CC(C)(C)Cn1c(N)nc2ccc(-c3[nH]c(C(C)(C)C)nc3-c3ccc(F)cc3)nc21 [ralimetinib]
In short: as §1

[2] = compound: CC(C)(O)CC(=O)NCCn1ccc2ncnc(Nc3ccc(Oc4cccc(C(F)(F)F)c4)c(Cl)c3)c21
In short: as §1

[3] = compound: CC(C)C1=C2N=C(C=C(N2N=C1)NCC3=CC=CC=C3)NCCCCCCN
In short: as §1

[4] = compound: CC1=C(C(CC(=O)N1)C2=CC=C(C=C2)C(F)(F)F)C(=O)NC3=C(C=C4C(=C3)C=NN4)F
In short: as §1

[5] = compound: CC1=C(C2=C(C=C1)C(=O)C3=CC=CC=C3N2CCCN)C
In short: as §1

[6] = compound: CC1=C(C=C(C=C1)NC(=O)C2=CC(=CC=C2)C(C)(C)C#N)NC3=CC4=C(C=C3)N=CN(C4=O)C
In short: as §1

[7] = compound: CC1=C(C=C(C=C1)NC(=O)C2=CC(=CC=C2)N(C)C)NC(=O)C3=CC=C(C=C3)O
In short: as §1

[8] = compound: CC1=CC=C(C=C1)SC2=C3C=C(SC3=CN=C2)C(=O)N
In short: as §1

UniProt Q9UK41, sequence (Q9UK41 whole entry, looked up): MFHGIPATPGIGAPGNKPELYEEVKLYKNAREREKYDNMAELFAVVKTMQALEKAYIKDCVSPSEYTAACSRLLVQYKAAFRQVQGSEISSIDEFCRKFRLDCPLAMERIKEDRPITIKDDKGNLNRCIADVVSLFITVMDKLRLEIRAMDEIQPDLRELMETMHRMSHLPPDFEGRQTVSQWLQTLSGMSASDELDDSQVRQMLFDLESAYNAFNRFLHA
UniProt Q9Y5T5, sequence (Q9Y5T5 whole entry, looked up): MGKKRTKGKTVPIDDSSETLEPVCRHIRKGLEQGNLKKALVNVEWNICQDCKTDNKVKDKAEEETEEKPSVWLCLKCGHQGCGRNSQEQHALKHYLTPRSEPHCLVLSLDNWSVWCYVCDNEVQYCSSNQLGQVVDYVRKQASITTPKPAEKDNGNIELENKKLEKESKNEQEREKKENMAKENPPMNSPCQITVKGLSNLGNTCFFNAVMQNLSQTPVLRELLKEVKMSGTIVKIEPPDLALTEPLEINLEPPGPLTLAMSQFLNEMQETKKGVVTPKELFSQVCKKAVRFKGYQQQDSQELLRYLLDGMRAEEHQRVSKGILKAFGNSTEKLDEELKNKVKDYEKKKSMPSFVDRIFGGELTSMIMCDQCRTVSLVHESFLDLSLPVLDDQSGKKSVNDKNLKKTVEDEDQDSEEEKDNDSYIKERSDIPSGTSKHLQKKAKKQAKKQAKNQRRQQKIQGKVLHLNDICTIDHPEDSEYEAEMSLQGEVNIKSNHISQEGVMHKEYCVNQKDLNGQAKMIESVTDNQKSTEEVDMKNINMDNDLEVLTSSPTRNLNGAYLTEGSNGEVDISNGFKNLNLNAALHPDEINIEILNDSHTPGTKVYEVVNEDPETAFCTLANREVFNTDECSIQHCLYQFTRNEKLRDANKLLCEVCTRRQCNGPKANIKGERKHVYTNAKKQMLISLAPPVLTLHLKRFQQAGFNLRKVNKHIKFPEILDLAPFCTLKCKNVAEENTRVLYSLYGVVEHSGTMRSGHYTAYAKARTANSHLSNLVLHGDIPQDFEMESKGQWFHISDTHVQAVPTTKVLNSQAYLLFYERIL
UniProt P49750, sequence (P49750 whole entry, looked up): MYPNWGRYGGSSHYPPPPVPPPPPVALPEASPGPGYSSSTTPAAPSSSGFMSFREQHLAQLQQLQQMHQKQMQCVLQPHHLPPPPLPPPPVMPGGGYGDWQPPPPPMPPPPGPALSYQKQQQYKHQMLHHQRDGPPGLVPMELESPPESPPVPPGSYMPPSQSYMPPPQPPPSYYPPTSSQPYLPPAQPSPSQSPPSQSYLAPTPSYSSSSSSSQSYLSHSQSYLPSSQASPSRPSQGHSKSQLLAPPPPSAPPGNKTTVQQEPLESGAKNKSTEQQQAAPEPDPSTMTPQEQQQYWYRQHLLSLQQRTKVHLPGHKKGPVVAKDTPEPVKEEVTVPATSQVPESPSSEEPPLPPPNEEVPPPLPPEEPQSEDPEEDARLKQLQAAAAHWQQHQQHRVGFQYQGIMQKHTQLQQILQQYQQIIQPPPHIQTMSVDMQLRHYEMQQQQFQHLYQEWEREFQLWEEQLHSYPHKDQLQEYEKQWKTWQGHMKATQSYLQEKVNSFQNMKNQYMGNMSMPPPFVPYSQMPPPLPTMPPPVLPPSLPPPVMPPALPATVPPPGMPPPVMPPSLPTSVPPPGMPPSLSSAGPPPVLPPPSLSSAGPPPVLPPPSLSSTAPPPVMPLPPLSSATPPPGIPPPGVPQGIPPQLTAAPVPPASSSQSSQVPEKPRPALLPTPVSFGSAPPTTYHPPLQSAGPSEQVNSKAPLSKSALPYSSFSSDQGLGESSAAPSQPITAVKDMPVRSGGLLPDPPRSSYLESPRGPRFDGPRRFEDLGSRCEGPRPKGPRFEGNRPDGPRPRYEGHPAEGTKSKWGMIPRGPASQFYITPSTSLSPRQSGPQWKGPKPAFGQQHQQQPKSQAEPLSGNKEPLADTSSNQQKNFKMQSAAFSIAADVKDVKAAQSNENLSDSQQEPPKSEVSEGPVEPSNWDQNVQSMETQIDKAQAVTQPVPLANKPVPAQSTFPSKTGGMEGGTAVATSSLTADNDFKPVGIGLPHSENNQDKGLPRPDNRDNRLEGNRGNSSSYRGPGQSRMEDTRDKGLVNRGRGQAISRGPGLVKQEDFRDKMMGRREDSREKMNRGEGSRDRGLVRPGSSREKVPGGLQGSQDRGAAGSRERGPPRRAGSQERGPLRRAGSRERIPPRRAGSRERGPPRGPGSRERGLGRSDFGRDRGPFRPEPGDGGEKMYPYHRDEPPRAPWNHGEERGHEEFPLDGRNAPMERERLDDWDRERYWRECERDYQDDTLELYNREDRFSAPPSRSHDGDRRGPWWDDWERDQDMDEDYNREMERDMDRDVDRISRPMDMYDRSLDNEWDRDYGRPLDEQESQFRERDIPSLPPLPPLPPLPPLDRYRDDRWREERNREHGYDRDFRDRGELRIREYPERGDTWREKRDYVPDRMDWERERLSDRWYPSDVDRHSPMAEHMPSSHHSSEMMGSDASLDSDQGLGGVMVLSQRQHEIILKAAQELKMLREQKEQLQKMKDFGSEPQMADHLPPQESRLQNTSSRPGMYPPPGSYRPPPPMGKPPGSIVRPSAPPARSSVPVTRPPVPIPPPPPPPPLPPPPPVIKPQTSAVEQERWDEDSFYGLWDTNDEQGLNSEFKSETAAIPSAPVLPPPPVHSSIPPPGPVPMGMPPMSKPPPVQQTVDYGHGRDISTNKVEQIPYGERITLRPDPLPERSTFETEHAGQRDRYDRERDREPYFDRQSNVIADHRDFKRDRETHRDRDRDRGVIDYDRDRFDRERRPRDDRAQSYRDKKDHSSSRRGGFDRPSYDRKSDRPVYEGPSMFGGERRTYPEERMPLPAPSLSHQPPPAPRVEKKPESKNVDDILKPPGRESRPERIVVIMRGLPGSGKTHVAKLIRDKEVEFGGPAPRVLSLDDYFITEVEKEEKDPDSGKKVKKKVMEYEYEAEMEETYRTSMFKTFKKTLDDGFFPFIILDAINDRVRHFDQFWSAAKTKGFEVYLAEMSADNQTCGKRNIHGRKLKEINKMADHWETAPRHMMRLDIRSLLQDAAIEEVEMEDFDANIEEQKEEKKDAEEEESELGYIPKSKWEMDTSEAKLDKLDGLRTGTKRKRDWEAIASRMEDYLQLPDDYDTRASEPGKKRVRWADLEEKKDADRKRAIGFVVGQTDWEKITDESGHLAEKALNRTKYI
UniProt Q5MNZ9, sequence (Q5MNZ9 whole entry, looked up): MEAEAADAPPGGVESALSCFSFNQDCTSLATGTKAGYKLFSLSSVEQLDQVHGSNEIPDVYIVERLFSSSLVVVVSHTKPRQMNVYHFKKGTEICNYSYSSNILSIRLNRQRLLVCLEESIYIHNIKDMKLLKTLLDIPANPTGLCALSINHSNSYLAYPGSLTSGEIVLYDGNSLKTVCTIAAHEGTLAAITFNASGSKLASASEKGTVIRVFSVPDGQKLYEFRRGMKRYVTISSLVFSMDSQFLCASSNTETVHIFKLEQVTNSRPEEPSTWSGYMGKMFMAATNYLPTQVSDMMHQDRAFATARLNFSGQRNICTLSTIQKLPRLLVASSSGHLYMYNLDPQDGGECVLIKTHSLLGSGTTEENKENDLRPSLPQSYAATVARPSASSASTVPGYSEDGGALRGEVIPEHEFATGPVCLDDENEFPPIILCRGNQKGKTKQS
UniProt Q8NI36, sequence (Q8NI36 whole entry, looked up): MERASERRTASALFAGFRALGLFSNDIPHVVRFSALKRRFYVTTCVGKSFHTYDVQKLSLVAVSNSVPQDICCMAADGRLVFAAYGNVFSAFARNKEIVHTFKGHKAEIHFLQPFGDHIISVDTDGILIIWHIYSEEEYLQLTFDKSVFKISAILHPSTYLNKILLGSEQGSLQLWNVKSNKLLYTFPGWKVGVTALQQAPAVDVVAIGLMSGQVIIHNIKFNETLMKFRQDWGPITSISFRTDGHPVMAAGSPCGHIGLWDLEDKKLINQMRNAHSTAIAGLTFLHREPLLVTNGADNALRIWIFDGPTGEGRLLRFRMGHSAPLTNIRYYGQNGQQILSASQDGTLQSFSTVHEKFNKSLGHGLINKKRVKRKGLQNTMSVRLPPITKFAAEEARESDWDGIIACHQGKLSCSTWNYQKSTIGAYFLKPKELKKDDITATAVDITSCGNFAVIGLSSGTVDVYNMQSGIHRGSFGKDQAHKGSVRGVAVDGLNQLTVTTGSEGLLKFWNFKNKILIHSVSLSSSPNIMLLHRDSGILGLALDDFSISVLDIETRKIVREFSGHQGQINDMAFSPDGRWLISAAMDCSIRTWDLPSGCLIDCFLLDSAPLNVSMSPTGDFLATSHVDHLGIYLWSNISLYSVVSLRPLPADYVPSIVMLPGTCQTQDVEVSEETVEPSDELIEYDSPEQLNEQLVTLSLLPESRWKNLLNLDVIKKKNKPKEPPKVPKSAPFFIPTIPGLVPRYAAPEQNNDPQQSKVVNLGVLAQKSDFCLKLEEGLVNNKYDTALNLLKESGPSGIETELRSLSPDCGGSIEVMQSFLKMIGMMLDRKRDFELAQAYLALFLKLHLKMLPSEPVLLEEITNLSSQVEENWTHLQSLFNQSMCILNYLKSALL
UniProt P22695, sequence (P22695 whole entry, looked up): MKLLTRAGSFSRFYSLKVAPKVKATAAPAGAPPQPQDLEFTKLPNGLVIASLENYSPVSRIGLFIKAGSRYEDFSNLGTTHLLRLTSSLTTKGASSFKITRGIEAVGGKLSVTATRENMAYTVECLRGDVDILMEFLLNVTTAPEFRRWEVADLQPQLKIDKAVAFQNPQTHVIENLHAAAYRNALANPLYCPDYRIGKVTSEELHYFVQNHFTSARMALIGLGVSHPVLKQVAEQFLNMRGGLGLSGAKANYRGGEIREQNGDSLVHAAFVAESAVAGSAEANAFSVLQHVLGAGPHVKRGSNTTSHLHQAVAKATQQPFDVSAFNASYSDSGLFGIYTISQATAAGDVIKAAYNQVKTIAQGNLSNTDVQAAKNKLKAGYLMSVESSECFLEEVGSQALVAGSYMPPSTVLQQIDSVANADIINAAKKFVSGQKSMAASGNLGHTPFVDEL

Row | Target | log2 fold change (ibrutinib) | log2 fold change [1] | log2 fold change (ralimetinib) | log2 fold change [2] | log2 fold change [3] | log2 fold change [4] | log2 fold change [5] | log2 fold change [6] | log2 fold change [7] | log2 fold change [8]
1 | VPS13C (UniProt Q709C8) | -0.011 | 0.005 | 0.02 | 0.006 | -0.001 | 0.251 (active) | -0.066 | 0.041 | -0.007 | -0.053
2 | USP16 (UniProt Q9Y5T5) | -0.027 | -0.035 | -0.001 | 0.011 | 0.017 | 0 | -0.06 | -0.027 | -0.012 | 0.019
3 | UPF3B (UniProt Q9BZI7) | -0.011 | 0.024 | 0.007 | -0.006 | -0.021 | 0.018 | -0.04 | 0.008 | -0.001 | -0.003
4 | ZMYND8 isoform 19 (UniProt Q9ULU4) | 0.111 | -0.02 | 0.047 | 0.007 | 0.002 | 0.007 | 0.027 | 0.02 | 0.011 | 0.037
5 | YWHAQ (UniProt P27348) | -0.011 | -0.001 | -0.007 | 0.028 | 0 | -0.054 | 0.007 | -0.001 | 0.01 | 0.01
6 | WAC (UniProt Q9BTA9) | -0.062 | -0.008 | -0.012 | -0.054 | -0.009 | 0.046 | 0.034 | -0.016 | 0.022 | 0.004
7 | XPO6 (UniProt Q96QU8) | -0.013 | 0.018 | 0.006 | -0.006 | -0.033 | -0.003 | -0.024 | 0.028 | 0.062 | -0.006
8 | UQCRC2 (UniProt P22695) | -0.022 | 0.001 | 0.005 | -0.04 | -0.005 | -0.001 | 0.012 | 0.029 | 0.003 | -0.013
9 | WDCP (UniProt Q9H6R7) | 0.021 | 0.021 | -0.006 | -0.045 | -0.027 | -0.023 | -0.041 | 0 | 0.01 | 0.049
10 | VTN (UniProt P04004) | -0.019 | -0.007 | 0.01 | -0.044 | 0.028 | 0.088 | 0.017 | -0.011 | 0.155 | -0.04
11 | WDR91 (UniProt A4D1P6) | 0.05 | 0.011 | 0.026 | -0.002 | -0.026 | -0.013 | -0.009 | -0.046 | 0.043 | 0.002
12 | ZNF451 (UniProt Q9Y4E5) | 0.004 | 0.019 | 0.02 | 0.007 | -0.011 | 0.033 | -0.003 | -0.012 | 0.019 | 0.055
13 | WDR7 (UniProt Q9Y4E6) | 0.067 | 0.04 | 0.063 | -0.075 | -0.03 | -0.005 | -0.013 | 0.037 | -0.06 | -0.013
14 | VPS39 (UniProt Q96JC1) | 0 | 0.021 | -0.012 | -0.056 | -0.004 | 0.014 | 0 | 0.016 | -0.014 | -0.005
15 | ZNF609 (UniProt O15014) | 0.005 | -0.025 | 0.01 | -0.034 | -0.001 | 0.01 | -0.045 | -0.082 | 0.013 | -0.058
16 | ZNHIT6 (UniProt Q9NWK9) | -0.01 | -0.097 | -0.032 | 0.005 | 0.001 | 0.036 | -0.02 | 0.032 | 0.018 | -0.029
17 | WIPI1 (UniProt Q5MNZ9) | 0.098 | -0.062 | 0.002 | 0.019 | -0.008 | 0.1 | -0.023 | -0.005 | -0.009 | -0.033
18 | VPS54 (UniProt Q9P1Q0) | 0.048 | -0.059 | -0.122 | -0.267 | -0.004 | 0.038 | 0.04 | 0.144 | 0.066 | -0.037
19 | WDR77 (UniProt Q9BQA1) | 0.016 | 0.022 | 0.031 | 0.024 | -0.012 | -0.022 | -0.004 | 0.007 | -0.01 | 0.032
20 | XAB2 (UniProt Q9HCS7) | -0.089 | -0.048 | -0.002 | -0.051 | -0.011 | 0.014 | -0.032 | 0.013 | 0.03 | -0.024
21 | YLPM1 (UniProt P49750) | 0.028 | -0.044 | -0.002 | 0.022 | -0.006 | 0.301 (active) | -0.031 | -0.017 | 0 | -0.046
22 | UNC13D (UniProt Q70J99) | -0.043 | -0.005 | 0.031 | -0.014 | 0.018 | 0.016 | 0.015 | 0.012 | 0.025 | -0.015
23 | WDR3 (UniProt Q9UNX4) | 0 | 0.014 | 0.021 | 0.025 | -0.033 | 0.015 | -0.032 | -0.021 | -0.001 | 0.03
24 | VAV3 isoform 4 (UniProt Q9UKW4) | 0.068 | -0.109 | -0.049 | -0.013 | -0.028 | -0.013 | 0.085 | -0.03 | -0.026 | 0.058
25 | VPS28 (UniProt Q9UK41) | 0.109 | -0.02 | 0.009 | 0.046 | -0.004 | -0.005 | 0.019 | -0.092 | 0.028 | 0.019
26 | USP48 isoform 8 (UniProt Q86UV5) | -0.02 | -0.014 | 0.004 | 0 | -0.005 | 0.007 | -0.005 | 0.001 | 0 | -0.01
27 | ZNF217 (UniProt O75362) | -0.033 | 0.053 | 0.017 | -0.014 | -0.061 | -0.005 | -0.022 | 0.002 | 0.025 | -0.031
28 | USP34 (UniProt Q70CQ2) | 0.002 | 0.006 | 0.011 | -0.027 | 0.001 | -0.001 | -0.032 | 0.014 | 0.026 | 0
29 | ZC3HC1 (UniProt Q86WB0) | -0.021 | 0.013 | 0.033 | -0.004 | -0.003 | 0.012 | 0.004 | -0.002 | 0.006 | 0.013
30 | WDR36 (UniProt Q8NI36) | -0.02 | -0.01 | 0.019 | -0.004 | 0.03 | 0.048 | 0 | 0.019 | 0.013 | 0.033

From the supplement of paper PMC10849652
